# Results taken from PubChem BioAssay (NCATS).
# Inconclusive results are not listed. Entries that show only a call come without a potency. Calls of active or inactive are those of the source. Unless noted, calls follow the shape of the dose curve; as a rule, active = well fitted curve in the direction sought with a large enough effect; inconclusive = small, poorly fitted or top-dose-only effect, or another doubt; inactive = no such curve, though single readings can be large; an effect the other way counts as inactive or inconclusive. Numbered stars: 1 amine (or outer) side, 2 acyl side, 3 side chain; on linkers, the order of the positions; unused ones are H or OH. Square brackets hold non-standard residues; d marks the D form. Peptide text beside a SMILES is read from it. ξ: configuration not given here. X4 = O=C(C1CC2(c3ccc(O)cc3)c3ccccc3NC2N1[*:1])[*:2]; ξW = NC(Cc1c[nH]c2ccccc12)C(=O)O; ξY = NC(Cc1ccc(O)cc1)C(=O)O
# Key:
# [1] = HEK-293 Cancer Cell Toxicity qHTS against the NCATS CANVASS Library (AID 1347355); also: nearly all actives have a fitted effect of over 65% in size; also: potency is read from the fitted curve at half-maximal effect
# Summary of the method: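 First, 1000 cells go into each well and rest for 4 hours. Next, an 11-point dilution range is pinned in. Plates then incubate 72 hours before CellTiter-Glo addition and luminescence reading.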
# [2] = SDT Cancer Cell Toxicity qHTS against the NCATS CANVASS Library (AID 1347365); also: nearly all actives have a fitted effect of over 60% in size; also: potency is read from the fitted curve at half-maximal effect
# Summary of the method: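 Cytotoxicity is measured from cellular ATP: compounds in an 11-point concentration series are pinned onto SDT cells, incubated 72 hr at 37C, then CellTiterGlo is added and luminescence read.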
# [3] = target: Nuclear receptor subfamily 1 group I member 3 (Homo sapiens) (UniProt Q14994); experiment: qHTS for Constitutive Androstane Receptor (CAR) Antagonist screened against the NCATS CANVASS Library (AID 1347372); also: potency is read from the fitted curve at half-maximal effect;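 as to activity change, negative = inhibition: cells stimulated with 50 nM CITCO agonist so inhibition reflects antagonism; luciferase from CYP2B6 promoter reporter driven by hCAR in HepG2 cells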
# Sequence of Nuclear receptor subfamily 1 group I member 3 (Homo sapiens) (Q14994 whole entry, looked up): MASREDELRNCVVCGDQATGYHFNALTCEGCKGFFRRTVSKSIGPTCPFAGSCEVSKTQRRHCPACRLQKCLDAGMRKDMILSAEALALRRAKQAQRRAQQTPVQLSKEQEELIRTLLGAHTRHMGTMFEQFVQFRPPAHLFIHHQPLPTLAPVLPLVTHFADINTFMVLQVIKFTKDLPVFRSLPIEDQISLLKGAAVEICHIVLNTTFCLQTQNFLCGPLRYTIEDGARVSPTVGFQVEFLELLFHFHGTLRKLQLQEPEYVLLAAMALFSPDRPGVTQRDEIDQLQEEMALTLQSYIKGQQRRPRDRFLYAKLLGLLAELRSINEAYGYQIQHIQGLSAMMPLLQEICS
# Summary of the method: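 Luminescence readout (ONE-Glo, 30 min RT) of CYP2B6-2.2kb reporter in HepG2-hCAR cells after 24hr, 37C treatment with compound against 50 nM CITCO; CellTiter-Fluor viability read beforehand.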
# [4] = qHTS for Antimalaria activity screened against the NCATS CANVASS Library (AID 1347380); also: nearly all actives have a fitted effect of over 40% in size; also: potency is read from the fitted curve at half-maximal effect;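 as to activity change, negative = inhibition: Plasmodium falciparum strain Dd2 asexual parasites grown in red blood cells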
# Summary of the method: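 Compounds are titrated over 11 concentrations onto Dd2 parasite cultures (0.3% parasitemia, 2.5% hematocrit). Growth over 72 h at 37C in low oxygen is measured as SYBR Green DNA fluorescence after lysis.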
# [5] = qHTS for activators of dead-cell proteases activity screened against the NCATS CANVASS Library (AID 1347392);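 also: luminescence from protease leaking out of membrane-damaged cells cleaving impermeant substrate; rising signal means more cytotoxicity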
# Summary of the method: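 HepG2, 2000 cells/well, 18 h attach; cpd 11-pt, 5 h 37C 5% CO2; CytoTox-Glo (AAF-aminoluciferin) 15 min RT; luminescence read.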
# [6] = Panc-1005 Cancer Cell Toxicity qHTS against the NCATS CANVASS Library (AID 1347349); also: nearly all actives have a fitted effect of over 60% in size; also: potency is read from the fitted curve at half-maximal effect
# Summary of the method: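 1000 cells/well; 4 h settle; 11-pnt titration; 72 h, 37 degrees C, 5% CO2; CellTiter-Glo, 15min RT; luminescence read.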
# [7] = Cytotoxicity qHTS for assessment of Hepg2 cells membrane integrity screened against the NCATS CANVASS Library (AID 1347387)
# Summary of the method: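 Cells were seeded at 2000 per well and left overnight to attach. Compounds were pin-transferred to give 0.59 nM - 46 uM in an 11-point series and incubated 5 hr at 37C. CytoTox-ONE reagent was added and, after 10 min at room temperature, fluorescence (ex 560, em 590 nm) was read.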
# [8] = test system: NAD(P)H diaphorase (Clostridium kluyveri); experiment: Diaphorse counterscreen qHTS: Assay Interference Panel against the NCATS CANVASS Library (AID 1347362)
# Summary of the method: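 Clostridium kluyveri diaphorase in PBS + 0.01% Tween-20 preincubated 15 min with compounds. Resazurin and NADH then added for 5 min at room temperature in the dark; resorufin fluorescence read (ex 525, em 598).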
# [9] = KB-8-5-11 Cancer Cell Toxicity qHTS against the NCATS CANVASS Library (AID 1347364); also: nearly all actives have a fitted effect of over 75% in size
# Summary of the method: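 Terse: KB-8-5-11, 500 cells/well, 72 hr, 37C/5% CO2, 11-pt titration, CellTiter-Glo readout; confirmatory runs ± 1uM tariquidar in medium.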
# [10] = qHTS Assay for Lipid Storage Modulators (AID 1519; calls by dose curve); conditions: Drosophila S3 cells, BODIPY lipid droplet/cell ratio, laser cytometry, cells loaded with oleic acid
# Summary of the method: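 Cells seeded at 5,000 per well were treated with compounds over a concentration series and loaded with oleic acid (400 uM, as added). Lipid droplet fluorescence (488 nm excitation, 500-530 nm channel) was read by laser-scanning cytometry and normalized to 20 uM Triacsin C.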
# [11] = target: Ubiquitin carboxyl-terminal hydrolase 1 (Homo sapiens) (UniProt O94782); experiment: Inhibitors of USP1/UAF1: Pilot qHTS (AID 504865);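 also: rhodamine fluorescence freed from ubiquitin-rhodamine substrate followed over time; top concentration of the series differs between compounds; nearly all actives have a fitted effect of over 35% in size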
# Sequence of Ubiquitin carboxyl-terminal hydrolase 1 (Homo sapiens) (O94782 whole entry, looked up): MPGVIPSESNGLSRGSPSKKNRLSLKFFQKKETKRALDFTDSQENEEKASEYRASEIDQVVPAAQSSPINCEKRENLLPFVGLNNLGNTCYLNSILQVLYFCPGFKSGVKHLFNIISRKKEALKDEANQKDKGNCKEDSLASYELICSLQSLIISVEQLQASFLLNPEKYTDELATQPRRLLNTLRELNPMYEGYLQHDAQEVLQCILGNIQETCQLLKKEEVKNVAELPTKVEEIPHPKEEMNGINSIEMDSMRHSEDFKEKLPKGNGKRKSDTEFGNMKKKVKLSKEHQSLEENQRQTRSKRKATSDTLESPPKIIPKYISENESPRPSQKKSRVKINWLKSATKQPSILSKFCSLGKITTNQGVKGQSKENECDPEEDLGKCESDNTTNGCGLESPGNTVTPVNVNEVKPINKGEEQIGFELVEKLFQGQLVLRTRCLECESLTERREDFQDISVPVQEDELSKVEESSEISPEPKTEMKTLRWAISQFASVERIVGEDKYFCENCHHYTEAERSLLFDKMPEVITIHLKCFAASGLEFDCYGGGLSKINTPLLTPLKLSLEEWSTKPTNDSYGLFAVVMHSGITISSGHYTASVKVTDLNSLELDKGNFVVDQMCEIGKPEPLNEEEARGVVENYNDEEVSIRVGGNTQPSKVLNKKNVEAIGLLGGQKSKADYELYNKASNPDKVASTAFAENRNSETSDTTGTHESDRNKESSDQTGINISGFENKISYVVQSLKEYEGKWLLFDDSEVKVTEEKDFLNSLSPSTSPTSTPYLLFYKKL
# Summary of the method: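 Kinetic fluorescence assay: 1nM USP1/UAF1, 15 min compound preincubation, then 150nM Ub-Rho; 480/540 nm.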
compound,measurement,setting,value
O=C(O)CC1OCc2c(O)cccc21 (configuration not stated),Potency,[1],inactive
same,Potency,[2],inactive
same,Potency,[3],inactive
same,Potency,[4],inactive
same,Potency,[5],inactive
C1=C2CCCN[C@@H]2[C@@H]2CCN3CCCC[C@@H]3[C@H](C1)C2,Potency,[1],inactive
same,Potency,[2],inactive
same,Potency,[5],inactive
C[C@@H]1O[C@H](c2c(O)cc(O)c3c(=O)cc(-c4ccc(O)cc4)oc23)[C@H](O)[C@H](O)[C@H]1O,Potency,[6],inactive
same,Potency,[1],inactive
same,Potency,[2],inactive
same,Potency,[3],inactive
same,outcome,[7],inactive
CC(C)=CCC/C(C)=C/Cc1c(O)c(CC=C(C)C)c(O)c2c(=O)c3cc(O)ccc3oc12,Potency,[6],14.9 µM (active)
same,Potency,[8],inactive
same,outcome,[7],inactive
C=C1C(=O)O[C@H]2[C@H]1CC/C(CO)=C\CC[C@@]1(C)O[C@@H]21,Potency,[6],10.6 µM (active)
same,Potency,[3],20.9 µM (active)
same,Potency,[4],8.4 nM (active)
CC[C@H](C)[C@H](NC(=O)C(Cc1ccc(O)cc1)NC(=O)C(Cc1c[nH]c2ccccc12)NC(=O)[C@H](C)N)C(=O)N1C(C(=O)NC(Cc2ccc(O)cc2)C(=O)O)CC2(c3ccc(O)cc3)c3ccccc3NC12 (some centres not stated) (H-A[ξW][ξY]I[X4][ξY]-OH),Potency,[6],inactive
same,Potency,[1],inactive
same,Potency,[8],inactive
same,Potency,[2],inactive
same,Potency,[4],inactive
same,outcome,[7],inactive
same,Potency,[5],inactive
CO[C@@H]1[C@H](O)[C@@H](C)O[C@@H](OC[C@@H]2C(C)OC(=O)/C=C/[C@H](C)C(O[C@@H]3O[C@H](C)CC4(OC(=O)O[C@@H]4C)C3O)[C@@H](C)CC(C)C(=O)CC[C@H]3OC23)[C@@H]1OC (some centres not stated),Potency,[8],inactive
same,Potency,[9],inactive
same,Potency,[4],inactive
same,outcome,[7],inactive
O=C1c2c(O)cc(O)cc2O[C@@H](c2ccc(O)cc2)[C@@H]1c1c(O)cc(O)c2c(=O)cc(-c3ccc(O)c(O)c3)oc12,Potency,[6],inactive
same,Potency,[1],inactive
same,Potency,[8],inactive
same,Potency,[2],inactive
same,Potency,[3],inactive
same,outcome,[7],inactive
CC1(C)[C@H](Br)CC[C@]23C[C@]4(C)C(=O)CC12C[C@H]34,Potency,[6],inactive
same,Potency,[1],inactive
same,Potency,[9],inactive
same,Potency,[3],inactive
same,outcome,[7],inactive
OCc1ccc2ocnc2c1,Potency,[8],inactive
same,Potency,[4],inactive
same,outcome,[7],inactive
COc1cc(/C=C/C(=O)O)ccc1O,"activity change, negative = inhibition",[10]; at 57.5 µM (top of the series),8.29% (inactive)
same,max response,[10]; measured here: cell count channel max response,5.04%
same,max response,[10]; measured here: lipid channel max response,17.5%
same,Potency,[11],inactive
same,Potency,[6],inactive
same,Potency,[1],inactive
same,Potency,[9],inactive
same,Potency,[2],inactive
same,Potency,[3],inactive
same,Potency,[4],3.3 nM (active)
same,outcome,[7],inactive
CO[C@@H]1[C@H](O)[C@@H](C)O[C@@H](OC[C@H]2/C=C/C=C/C(=O)C(C)C[C@H](C)C(O[C@@H]3O[C@H](C)CC4(OC(=O)O[C@@H]4C)C3O)[C@@H](C)/C=C/C(=O)OC2C)[C@@H]1OC (some centres not stated),Potency,[9],inactive
same,Potency,[2],inactive
same,outcome,[7],inactive
same,Potency,[5],inactive
C[C@@]12CCC[C@@](C)(C(=O)O)[C@H]1C[C@@H](O)[C@]13C[C@H]4C[C@H](O[C@@]4(C)C1)[C@@H]23,Potency,[6],inactive
same,Potency,[1],inactive
same,Potency,[2],inactive
same,Potency,[3],inactive
same,Potency,[4],inactive
same,Potency,[5],inactive
COc1ccc([C@@H]2c3cc(OC)c(OC)cc3C(=O)C(C)C2C)cc1OC (some centres not stated),Potency,[6],inactive
same,Potency,[9],inactive
same,Potency,[3],inactive
same,outcome,[7],inactive
same,Potency,[5],inactive
C[C@@]12CCC[C@@](C)(C(=O)O)[C@H]1CC[C@]13C[C@H]4C[C@H](O[C@@]4(C)C1)[C@H]32,Potency,[6],inactive
same,Potency,[1],inactive
same,Potency,[8],inactive
same,Potency,[9],inactive
same,Potency,[3],inactive
same,outcome,[7],inactive
same,Potency,[5],inactive
COC1C(O)C(OC(N)=O)C(Oc2ccc3c(O)c(NC(=O)c4ccc(O)c(CC=C(C)C)c4)c(=O)oc3c2C)OC1(C)C (configuration not stated),Potency,[9],inactive
same,Potency,[2],inactive
same,Potency,[3],inactive
same,outcome,[7],inactive
same,Potency,[5],inactive
C[C@@H](CCC[C@]1(C)C(=O)C=C[C@]23C[C@H]4C[C@H](O[C@@]4(C)C2)C31)C(=O)N[C@@H](CO)C(=O)O (some centres not stated),Potency,[2],inactive
same,Potency,[3],inactive
same,outcome,[7],inactive
CC1C(=O)C23CCC1C[C@]21O[C@@H]2C(C)(C)C=CC(=O)[C@@]23COC1=O (some centres not stated),Potency,[6],inactive
same,Potency,[9],inactive
same,Potency,[2],inactive
same,Potency,[5],inactive
CCC1=C2CCCN3C(=O)O[C@H]([C@H]1OC(C)=O)[C@H]23,Potency,[6],inactive
same,Potency,[1],inactive
same,Potency,[8],inactive
same,Potency,[3],inactive
same,Potency,[4],5.9 nM (active)
same,outcome,[7],inactive
CCCCCCCCC[C@@H]1C[C@@H]2CC[C@H]3[C@@H](C(=O)OCCCCN=C(N)N)[C@@H](C)N=C(N1)N23,Potency,[6],14.7 µM (active)
same,Potency,[1],11.5 µM (active)
same,Potency,[2],2.58 µM (active)
same,Potency,[4],1640 nM (active)
CC1C(=O)C23CCC1C[C@@]21O[C@H]2C(C)(C)C=CC(=O)[C@@]23COC1=O (some centres not stated),Potency,[6],inactive
same,Potency,[1],inactive
same,Potency,[8],inactive
same,Potency,[3],inactive
same,Potency,[5],inactive
C/C(=C\[C@H](C)C(=O)CCCC1CC(=O)NC(=O)C1)[C@@H]1OC(=O)/C=C/CC/C=C/C[C@@H](O)[C@@H]1C,Potency,[6],1.88 µM (active)
same,Potency,[8],inactive
same,Potency,[3],3.71 µM (active)
CC(=O)O[C@H]1CC[C@@]2(C)C(CC[C@]3(C)C2CC=C2C4CC(C)(C)CC[C@]4(C)CC[C@]23C)C1(C)C (some centres not stated),Potency,[8],inactive
same,Potency,[9],inactive
same,Potency,[2],inactive
same,Potency,[4],inactive
same,Potency,[5],inactive
